PubChem BioAssay (EPA / NIEHS)
The source made the active and inactive calls. How the source made its calls: active means hit-call score of the fitted dose curve at least 0.9, where 1 is the maximum; inactive means score below 0.9.

How the values were obtained:
[1] = read-out: Transforming growth factor beta 1 (TGFb1), TGFB1 (gene 7040); experiment: BSK_KF3CT_TGFb1: BioMAP Diversity Plus: KF3CT Assay for Transforming growth factor beta 1 (TGFb1) Biomarker Activity (AID 2283072); conditions: primary human keratinocytes with fibroblasts; actives raise or lower the signal
Summary of the method: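 Human keratinocyte plus foreskin fibroblast primary co-culture, dosed with chemical for 24 h. TGF-b1 quantified by ELISA. Activity fitted bidirectionally against DMSO negative control as baseline.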

[2] = read-out: C-C motif chemokine 2 (Homo sapiens) (UniProt P13500); experiment: BSK_KF3CT_MCP1: BioMAP Diversity Plus: KF3CT Assay for Monocyte Chemoattractant Protein 1 (MCP1/CCL2) Biomarker Activity (AID 2283073); conditions: primary human keratinocytes with fibroblasts; actives raise or lower the signal
Summary of the method: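 ELISA read-out of MCP-1, 24 h post-dose, in primary human skin keratinocytes co-cultured with fibroblasts. Parallel SRB staining monitors cytotoxicity; changes fitted both directions relative to DMSO.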

[3] = read-out: Matrix Metallopeptidase 9 (MMP9), MMP9 (gene 4318); experiment: BSK_KF3CT_MMP9: BioMAP Diversity Plus: KF3CT Assay for Matrix Metallopeptidase 9 (MMP9) Biomarker Activity (AID 2283074); conditions: primary human keratinocytes with fibroblasts; actives raise or lower the signal;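 on AC50: MMP9 protein level quantified by ELISA in the co-culture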
Summary of the method: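 Human keratinocyte and foreskin fibroblast co-culture exposed to chemicals for 24 h; MMP9 biomarker measured by ELISA, bidirectional fitting relative to DMSO; cytotoxicity tracked by SRB total protein staining in parallel cultures.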

[4] = read-out: urokinase plasminogen activator (uPA), PLAU (gene 5328); experiment: BSK_KF3CT_uPA: BioMAP Diversity Plus: KF3CT Assay for urokinase plasminogen activator (uPA) Biomarker Activity (AID 2283075); conditions: primary human keratinocytes with fibroblasts; actives raise or lower the signal
Summary of the method: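 Primary human keratinocyte/foreskin fibroblast co-culture exposed to chemical; uPA measured by ELISA at 24 h. Bidirectional fit versus DMSO, with parallel SRB total-protein staining for cytotoxicity.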

[5] = read-out: E-selectin (Homo sapiens) (UniProt P16581); experiment: BSK_LPS_Eselectin: BioMAP Diversity Plus: LPS Assay for Eselectin Biomarker Activity (AID 2283077); conditions: primary human HUVEC with PBMC; actives raise or lower the signal
Summary of the method: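 E-selectin ELISA on LPS-stimulated endothelial cell/PBMC co-cultures, read 24 h post-treatment; gains and losses fitted against DMSO. Parallel SRB staining (0.1% SRB after 10% TCA fixation, 560 nm) flags overt cytotoxicity.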

[6] = read-out: Interleukin-8 (IL8), CXCL8 (gene 3576); experiment: BSK_LPS_IL8: BioMAP Diversity Plus: LPS Assay for Interleukin-8 (IL8) Biomarker Activity (AID 2283078); conditions: primary human HUVEC with PBMC; actives raise or lower the signal
Summary of the method: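 ELISA read-out of IL-8 after 24 h chemical treatment of LPS-activated endothelial/PBMC human primary co-cultures. Changes either up or down relative to DMSO; overt cytotoxicity checked by sulforhodamine B staining in parallel wells.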

[7] = BSK_LPS_SRB: Viability Assessment in the BioMAP Diversity Plus: LPS Assay (AID 2283079); conditions: primary human HUVEC with PBMC;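 further: total protein by sulforhodamine B absorbance as a cytotoxicity measure; measured one day after compound addition; fitted in both directions against DMSO so loss or gain of signal counts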
Summary of the method: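 SRB viability endpoint: cells fixed with 10% TCA, stained with 0.1% SRB, read at 560 nm, 24 h post-dose. HUVEC/PBMC co-culture; signal change in either direction scored relative to DMSO.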

[8] = read-out: Interleukin-1 alpha (IL1a), IL1A (gene 3552); experiment: BSK_LPS_IL1a: BioMAP Diversity Plus: LPS Assay for Interleukin-1 alpha (IL1a) Biomarker Activity (AID 2283080); conditions: primary human HUVEC with PBMC; actives raise or lower the signal
Summary of the method: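 Readout is IL-1a level by ELISA, 24 h post-dose, fitted as gain or loss relative to DMSO. System: LPS-activated human primary co-culture of vascular endothelium and peripheral blood mononuclear cells, with parallel SRB total-protein cytotoxicity.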

[9] = read-out: Monocyte Chemoattractant Protein-1 (MCP1), CCL2 (gene 6347); experiment: BSK_LPS_MCP1: BioMAP Diversity Plus: LPS Assay for Monocyte Chemoattractant Protein-1 (MCP1) Biomarker Activity (AID 2283081); conditions: primary human HUVEC with PBMC; actives raise or lower the signal;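 on AC50: secreted MCP-1 protein quantified by ELISA in culture supernatant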
Summary of the method: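 Secreted MCP-1 read by ELISA at 24 h post-dosing in an LPS-activated co-culture of endothelial cells with peripheral blood mononuclear cells. Fits run in both directions, DMSO as baseline; parallel SRB staining tracks overt cytotoxicity.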

[10] = read-out: Macrophage colony-stimulating factor (MCSF), CSF1 (gene 1435); experiment: BSK_LPS_MCSF: BioMAP Diversity Plus: LPS Assay for Macrophage colony-stimulating factor (MCSF) Biomarker Activity (AID 2283083); conditions: primary human HUVEC with PBMC; actives raise or lower the signal
Summary of the method: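 Bidirectional fitting against DMSO was applied to M-CSF levels read by ELISA at 24 h post-dose. The system pairs human umbilical vein endothelium with peripheral blood mononuclear cells; parallel SRB staining tracked cytotoxicity.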

[11] = read-out: Tissue Factor, F3 (gene 2152); experiment: BSK_LPS_TissueFactor: BioMAP Diversity Plus: LPS Assay for Tissue Factor Biomarker Activity (AID 2283084); conditions: primary human HUVEC with PBMC; actives raise or lower the signal
Summary of the method: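 Compound was added to an endothelial cell/PBMC co-culture, and after 24 h tissue factor (CD142) was read by ELISA. Gain or loss of signal was fitted against a DMSO baseline, and parallel SRB staining (560 nm) tracked overt cytotoxicity.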

[12] = read-out: Tumor necrosis factor (Homo sapiens) (UniProt P01375); experiment: BSK_LPS_TNFa: BioMAP Diversity Plus: LPS Assay for Tumour Necrosis Factor alpha (TNFa) Biomarker Activity (AID 2283085); conditions: primary human HUVEC with PBMC; actives raise or lower the signal
Summary of the method: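 Human umbilical vein endothelial cells co-cultured with PBMC were exposed to test chemical and TNFa measured by ELISA 24 h after dosing. Bidirectional curve fitting was done relative to DMSO as negative control and baseline.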

[13] = read-out: Vascular cell adhesion molecule 1 (VCAM1), VCAM1 (gene 7412); experiment: BSK_LPS_VCAM1: BioMAP Diversity Plus: LPS Assay for Vascular cell adhesion molecule 1 (VCAM1) Biomarker Activity (AID 2283086); conditions: primary human HUVEC with PBMC; actives raise or lower the signal
Summary of the method: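 Human umbilical vein endothelial cells co-cultured with peripheral blood mononuclear cells under LPS stimulation were exposed to test chemical for 24 h. VCAM-1 levels were then measured by ELISA, with bidirectional curve fitting relative to DMSO as negative control and baseline.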

[14] = read-out: CD40, CD40 (gene 958); experiment: BSK_SAg_CD40: BioMAP Diversity Plus: SAg Assay for CD40 Biomarker Activity (AID 2283088); conditions: primary human HUVEC with PBMC; actives raise or lower the signal
Summary of the method: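 CD40 is measured by fluorescence ELISA in an endothelial/PBMC primary human co-culture at 24 h post-dose. Fitting is bidirectional, DMSO baseline. Parallel SRB staining (560 nm) flags cytotoxicity.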

[15] = read-out: Monocyte Chemoattractant Protein-1 (MCP1), CCL2 (gene 6347); experiment: BSK_SAg_MCP1: BioMAP Diversity Plus: SAg Assay for Monocyte Chemoattractant Protein-1 (MCP1) Biomarker Activity (AID 2283090); conditions: primary human HUVEC with PBMC; actives raise or lower the signal
Summary of the method: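 MCP-1 levels in the endothelial–PBMC SAg co-culture were quantified by ELISA at 24 h post-dosing; both increases and decreases versus DMSO scored. Cytotoxicity monitored by SRB total protein in parallel cultures.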

[16] = read-out: CD40, CD40 (gene 958); experiment: BSK_LPS_CD40: BioMAP Diversity Plus: LPS Assay for CD40 Biomarker Activity (AID 2283076); conditions: primary human HUVEC with PBMC; actives raise or lower the signal
Summary of the method: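 In the LPS system of human endothelial cells with peripheral blood mononuclear cells, CD40 levels were read by ELISA 24 h post-treatment. Signal changes in either direction were fitted against the DMSO baseline, with parallel SRB protein staining.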

[17] = BSK_LPS_PGE2: BioMAP Diversity Plus: LPS Assay for Prostaglandin E2 (PGE2) Biomarker Activity (AID 2283082); conditions: primary human HUVEC with PBMC; actives raise or lower the signal;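 on AC50: secreted prostaglandin E2 measured by ELISA in LPS-stimulated co-culture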
Summary of the method: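 HUVEC plus PBMC co-culture stimulated with LPS; secreted PGE2 quantified by ELISA 24 h after chemical dosing. Activity fitted bidirectionally against DMSO as negative control and baseline; parallel SRB total-protein staining served as cytotoxicity check.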

[18] = read-out: CD38, CD38 (gene 952); experiment: BSK_SAg_CD38: BioMAP Diversity Plus: SAg Assay for CD38 Biomarker Activity (AID 2283087); conditions: primary human HUVEC with PBMC; actives raise or lower the signal
Summary of the method: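 Fluorescence ELISA of cell-surface CD38 served as the read-out, with either increase or decrease fitted against DMSO controls. Cells were a human umbilical vein endothelium plus PBMC co-culture under SEB/TSST-1 stimulation, measured 24 h after dosing.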

[19] = read-out: CD69, CD69 (gene 969); experiment: BSK_SAg_CD69: BioMAP Diversity Plus: SAg Assay for CD69 Biomarker Activity (AID 2283089); conditions: primary human HUVEC with PBMC; actives raise or lower the signal
Summary of the method: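 Values derive from bidirectional fitting relative to DMSO vehicle. Cells: umbilical vein endothelium plus peripheral blood mononuclear cells, treated 24 h before fluorescent ELISA for CD69.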

Measured: AC50

Tumor necrosis factor (Homo sapiens), sequence (P01375 whole entry, looked up): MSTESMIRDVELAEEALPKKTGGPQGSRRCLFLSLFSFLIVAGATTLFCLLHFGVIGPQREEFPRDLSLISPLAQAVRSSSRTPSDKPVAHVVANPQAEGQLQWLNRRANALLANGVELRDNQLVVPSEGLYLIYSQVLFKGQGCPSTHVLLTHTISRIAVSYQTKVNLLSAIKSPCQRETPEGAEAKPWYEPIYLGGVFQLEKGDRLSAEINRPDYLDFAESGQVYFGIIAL
E-selectin (Homo sapiens), sequence (P16581 whole entry, looked up): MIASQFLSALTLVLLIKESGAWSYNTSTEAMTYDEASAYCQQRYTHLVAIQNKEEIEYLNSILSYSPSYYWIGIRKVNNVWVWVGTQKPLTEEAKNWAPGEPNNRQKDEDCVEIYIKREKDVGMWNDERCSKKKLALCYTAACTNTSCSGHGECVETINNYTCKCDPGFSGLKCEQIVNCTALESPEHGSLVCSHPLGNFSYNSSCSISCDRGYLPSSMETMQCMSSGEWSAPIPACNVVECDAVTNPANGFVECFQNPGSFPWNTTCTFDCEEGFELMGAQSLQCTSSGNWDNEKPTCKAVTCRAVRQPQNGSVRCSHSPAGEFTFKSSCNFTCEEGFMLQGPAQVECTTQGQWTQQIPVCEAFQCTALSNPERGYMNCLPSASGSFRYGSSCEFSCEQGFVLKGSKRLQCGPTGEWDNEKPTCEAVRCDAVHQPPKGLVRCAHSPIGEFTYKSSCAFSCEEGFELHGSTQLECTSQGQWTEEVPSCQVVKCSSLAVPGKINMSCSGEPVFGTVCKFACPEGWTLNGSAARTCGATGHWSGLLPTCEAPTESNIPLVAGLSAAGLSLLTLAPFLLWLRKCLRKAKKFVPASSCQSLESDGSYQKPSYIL

CC(C)[C@H](C(=O)O[C@H](C#N)c1cccc(Oc2ccccc2)c1)c1ccc(Cl)cc1
active: [5] 7.16 µM | [6] 5.9 µM
not listed: [16] | [17] | [18] | [19]
inactive: all other assays above

COc1ccc(C(=CC(=O)N2CCOCC2)c2ccc(Cl)cc2)cc1OC
active: [16] 14.1 µM | [5] 10.3 µM | [9] 1.25 µM | [10] 12.8 µM | [12] 1.4 µM | [14] 6.93 µM | [15] 12.8 µM
not listed: [18] | [19]
inactive: all other assays above

CSc1nnc(C(C)(C)C)c(=O)n1N
not listed: [16]
inactive: all other assays above

C=C(C)[C@H]1Cc2c(ccc3c2O[C@@H]2COc4cc(OC)c(OC)cc4[C@@H]2C3=O)O1
inactive: [1] | [2] | [4] | [6] | [12]
active: [3] 16.7 µM | [5] 20 µM | [7] 10.9 µM | [9] 26.8 µM | [17] 0.702 µM | [10] 13.4 µM | [11] 8.75 µM | [13] 5.99 µM | [14] 7.75 µM | [15] 16.7 µM

COP(=O)(NC(C)=O)SC (stereo not drawn)
not listed: [16] | [18] | [19]
inactive: all other assays above

CCC(=O)Nc1ccc(Cl)c(Cl)c1
active: [17] 8.77 µM
not listed: [18] | [19]
inactive: all other assays above

CC(=NC#N)N(C)Cc1ccc(Cl)nc1
not listed: [16] | [19]
inactive: all other assays above

CCc1cccc(C)c1N(C(=O)CCl)C(C)COC (stereo not drawn)
active: [12] 13.1 µM | [13] 14.2 µM
not listed: [16] | [19]
inactive: all other assays above

CN(C)C(=O)Nc1cccc(C(F)(F)F)c1
not listed: [18] | [19]
inactive: all other assays above

C[N+]1(C)CCCCC1
not listed: [16] | [18]
inactive: all other assays above

CCOC(=O)CC(SP(=O)(OC)OC)C(=O)OCC (stereo not drawn)
active: [5] 2.5 µM | [17] 0.323 µM
not listed: [16] | [18]
inactive: all other assays above
